The record followed here is article PMC12136788.

Changes are numbered by the printed parent chain. In all, about 5,800 sequences were measured (“enrichment r”: median about 0.68, highest 2% from about 11 on). The list comes from a sample in which the highest values are over-represented; it also holds similar and randomly drawn sequences.

T1: UNK ZnF1-6 (called full-length) (human, UniProt Q9C0B0 30-357)
T1 sequence: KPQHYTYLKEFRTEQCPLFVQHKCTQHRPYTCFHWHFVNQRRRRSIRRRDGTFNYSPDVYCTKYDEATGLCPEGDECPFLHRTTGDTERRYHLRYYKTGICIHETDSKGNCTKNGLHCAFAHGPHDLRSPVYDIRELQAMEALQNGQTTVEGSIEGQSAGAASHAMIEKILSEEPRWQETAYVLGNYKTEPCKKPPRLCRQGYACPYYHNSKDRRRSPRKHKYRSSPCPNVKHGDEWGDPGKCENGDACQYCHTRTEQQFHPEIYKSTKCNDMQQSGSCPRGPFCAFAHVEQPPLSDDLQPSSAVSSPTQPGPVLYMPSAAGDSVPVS

B1: ENSG00000099904:stop:overlap|stop_codon|ENSG00000099904|stop_codon|NA|stop_codon (ssRNA)
RNA: GGGAGUUCUACAGUCCGACGAUCGGGCCAUGUGCCGCCUGCACUUGGCUGCCUCCAGUCUUUUCCCCAGCCUCUCGGGGCCCUAGCAGGAUGACAAGUAGGCGGCUCUGGGGCCCAGGACAGCCCAGCUGGGGACCCAGGAGGCAACAGAGGAUUGAGCAUCA
B2: chr2:216675367:216675485:-|3pUTR|ENSG00000115461|msi1|FALSE|unique (ssRNA)
RNA: GGGAGUUCUACAGUCCGACGAUCGCCAGGCAGAGGCCAGCCCUCCGUGGUGCACACAGCACGCGCCUCAGUCCAUCCCAUUUUAGUCUUUAAACCCUCAGGAAGUCACAGUCUCCGGACACCACACCACAUGAGCCCAACAGGCAACAGAGGAUUGAGCAUCA
B3: chr15:63775065:63775180:-|CDS|ENSG00000103657|unk|FALSE|unique (ssRNA)
RNA: GGGAGUUCUACAGUCCGACGAUCUGGUUCAGCAGAUGUCCAUUCUGUUAGUGAACGCCCCCGGUCAAGCACUGAUGCACUUAUAGAAAUGGGUGUUCGAACUGGUCUAAGUUUAUUAUUUGCGCUUCUAAGACAAAGUUGGAUCAACAGAGGAUUGAGCAUCA
B4: chr14:77132432:77132533:-|3pUTR|ENSG00000177108|unk|total|mutant (ssRNA)
RNA: GGGAGUUCUACAGUCCGACGAUCUGUGAUUGCUGGACCCAGAGGCAAGAUCUGCAGAGAUGCCUGUGAGAUAUUUGCUUUCCCCGAGGGGAGUGUGGGCAUGGGAGGGGUCUGAAAAUCAGGACCCAACCCAGCCACUGAAGACAACAGAGGAUUGAGCAUCA
B5: chr8:22006364:22006465:+|3pUTR|ENSG00000130227|msi1|total|mutant (ssRNA)
RNA: GGGAGUUCUACAGUCCGACGAUCUGUUGCUGCCCGUUGUACACAUCUCCCGUUCAGCUCUUGCCCACGGGACACUCAUCAAUCCGGUUUUAUUUUUAUUUCUUUCCUCUACCCCCAGAAACAAGCCUGUUAAUUUUUUUUCCUCAACAGAGGAUUGAGCAUCA
B6: ENSG00000147536:stop:overlap|stop_codon|ENSG00000147536|stop_codon|NA|stop_codon (ssRNA)
RNA: GGGAGUUCUACAGUCCGACGAUCUCCGCUACGUCCUCAGCAGCUACUUGCGGUGUCGCCUCAUGAAGUUCCCAAACCAGAUCUAGAUUCUUACGUGUUUCUGAGAGUGAGAGAACGACAAGAAAACAUACUGGUAGAACCAGACAACAGAGGAUUGAGCAUCA
B7: chr6:43186014:43186115:+|CDS|ENSG00000112659|msi1|total|mutant (ssRNA)
RNA: GGGAGUUCUACAGUCCGACGAUCCUGCUUUUCUCCUUGGUGAAGCGCUACCUUUGUGUCACGUCCCUCCUGGAUCAGCUGAACCGCAGUCCAGAGCUGGGAGCUGGAGACCAAAGCUCCCCAUGUGCCACAAGAGAGAAAAGCCAACAGAGGAUUGAGCAUCA
B8: ENSG00000137168:stop:overlap|stop_codon|ENSG00000137168|stop_codon|NA|stop_codon (ssRNA)
RNA: GGGAGUUCUACAGUCCGACGAUCCAAACUCCCAGGACCGCCCUGUGGACGACGUGAAGAUCAUUAAGGCAUACCCUUCUGGGUAGACUUGCUACCCUCUUGAGCAGCUCUUCUGAGAUGGCCCCAGUGAACCAGCUUCUAGAUCAACAGAGGAUUGAGCAUCA
B9: chr8:22006364:22006465:+|3pUTR|ENSG00000130227|msi1|FALSE|unique (ssRNA)
RNA: B5 RNA with C33U, C34A, C49U, C50A, C83U, C84A
B10: chr2:74214837:74214938:+|3pUTR|ENSG00000065911|msi1_unk|total|mutant (ssRNA)
RNA: GGGAGUUCUACAGUCCGACGAUCCUGUCCUUUUGAGGCUCCGUCAGUUUAUUGGGAAAAUGUUCCGGAUUAUUCCUUGCUAUCCGUACUCAUUUUAUGUAUGUUACCCUUCAGUAAGUUCUCCCCAUUUCCGUUUUCCCGGACCAACAGAGGAUUGAGCAUCA
B11: ENSG00000070961:be:win_6151|3pUTR|ENSG00000070961|bound_else_gene|NA|bound_elsewhere_windowed (ssRNA)
RNA: GGGAGUUCUACAGUCCGACGAUCCAAUCACUUUUUCUCUUUUAUCCUCUAACCAAAAAAUUGUUUAAUUUUGCAUCCCAAAUGUUUUUAAUCUUUGUAUAUUUUUUAAAAAUCCUUUUCUCCUCAUCAUUGCCUUUUUUGUGGCAACAGAGGAUUGAGCAUCA
B12: chr7:7234405:7234460:+|CDS|ENSG00000106392|msi1_unk|FALSE|overlapping (ssRNA)
RNA: GGGAGUUCUACAGUCCGACGAUCAAUUUUUUAACCUUCCUCUGUGGAUCAGCAAUAGGAUUUCUUUUAUGUUCUCAGCUAUUUAGUAUUUUGUUGGGAGAAAAGGUUGACACCCAGCCUAAUGUUCUUCAUAAUGAUCCUCAUCAACAGAGGAUUGAGCAUCA
B13: chr13:51761002:51761103:+|3pUTR|ENSG00000139668|unk|FALSE|unique (ssRNA)
RNA: GGGAGUUCUACAGUCCGACGAUCACGGCAAGAUUGUAAUCCUGCUGUAUUCCUCGCCCUCUGUAUUCUAUCCCUUUAAAAACUAGAUAUUUAAACAUUUUAUCCUAAUGUGUUUCAUCAGAACACUUUGCACACUUUCUUACUCAACAGAGGAUUGAGCAUCA
B14: chr3:25596636:25596694:+|3pUTR|ENSG00000077092|msi1_unk|FALSE|overlapping (ssRNA)
RNA: GGGAGUUCUACAGUCCGACGAUCUCCCCAGUACCUUCAGUUCCAGGAUUUAAAAUGCAAGAAAAAACAUUUUUACUGCUGCUUAGUUUUUGGACUGAAAAGAUAUUAAAACUCAAGAAGGACCAAGAAGUUUUCAUAUGUAUCCAACAGAGGAUUGAGCAUCA
B15: chr2:74214837:74214938:+|3pUTR|ENSG00000065911|msi1_unk|FALSE|overlapping (ssRNA)
RNA: B10 RNA with C40U, C41A, C64U, C65A, C83U, C84A, C130U, C131A, C138U, C139A
B16: chr6:15520333:15520434:+|3pUTR|ENSG00000008083|unk|FALSE|unique (ssRNA)
RNA: GGGAGUUCUACAGUCCGACGAUCCUUGCUGUAGGAUUCAAGCUGUCUUUGCACUAGCUCUAAAGAAGAUUUUCUUCUGGUUUUAGAGAACUAAUUUUGUUUUAGCAUUAAACUGUUGAACUUUUUUUUGUACUUAGAAAACCUCAACAGAGGAUUGAGCAUCA

The target of the experiment is T1, UNK ZnF1-6 (called full-length). As to the kind of experiment: nsRBNS (natural sequence RNA bind-n-seq); RBNS binding buffer (assumed for nsRBNS): 25 mM Tris pH 7.5, 150 mM KCl, 3 mM MgCl2, 0.01% Triton X-100, 500 ug/ml BSA, 20 U/ml SUPERase-In, 4 C; UNK is unkempt and MSI1 is Musashi-1; names of the RNAs are library labels; protein concentration not given here; high values mean tight binding.
For B1, the binding signal came out at 1.2 enrichment R.
B2 returned a binding signal of 2.44 enrichment R.
Consider B3, for which the binding signal came out at 0.696 enrichment R.
In the case of B4 it was 0.528 enrichment R; in that of B5, 2.95 enrichment R.
In the case of B6 it was 33.9 enrichment R; in that of B7, 0.544 enrichment R.
B8 displayed a binding signal of 0.7 enrichment R.
Consider B9, for which the binding signal is 41.4 enrichment R.
In the case of B10 it was 0.338 enrichment R.
As for B11, the binding signal turned out to be 4.78 enrichment R.
Take B12: the binding signal was found to be 2.12 enrichment R.
In the case of B13 it was 28.5 enrichment R; in that of B14, 0.303 enrichment R.
In the case of B15 it was 12.4 enrichment R; in that of B16, 3.46 enrichment R.
